Assay outcomes deposited in PubChem by National Center for Advancing Translational Sciences (NCATS).
NS1 function inh: inhibitors of influenza NS1 protein function | Potency, µM (doses to about 46.1 µM) | hit rate 0.4% among 270,000 | AID 2326; calls by dose curve; also: actives are rising curves; nearly all actives have a fitted effect of over 50% in size
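S. cerevisiae expressing influenza A NS1, grown in glucose, washed, then diluted 1:100 into pH 6.0 -URA galactose medium with 23 nl compound. Growth recovery read as OD600; NS1-free strain serves as control.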
Cycloheximide cs: affects cycloheximide protein synthesis inhibition readout, counter-screen | cell reporter, cycloheximide protein synthesis inhibition counterscreen | max response, % | hit rate 12% among 300,000; in the data active = max response mostly above about 13%, no sharp cut-off; inactive = mostly below about 14%; also: read at 38.3 µM for the half of the compounds with a filed dose
Pf growth 48h: P. falciparum growth inhibition at 48 hours (one generation) | P. falciparum luciferase growth in erythrocytes, 48 h | Potency, µM (series often up to 28.7 µM), hits mostly inhibitors | hit rate 5.9% among 310,000
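Luciferase-expressing parasites in RBCs, 2% Hct / 0.1% parasitemia final; RPMI 1640 + 0.5% Albumax; 37 C, 5% CO2, one generation; luminescence read-out, lower signal = inhibition.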
Shiga toxin inh: inhibitors of Shiga toxin in Vero cells; inhibition, % at 38.7 µM; Vero cells, Shiga toxin protein synthesis inhibition reporter; hit rate 9.2% among 290,000; AID 2315; in the data active = inhibition mostly above about 28%, no sharp cut-off; inactive = mostly below about 43%
Pf growth 96h: P. falciparum growth inhibition at 96 hour, primary screen for plastid delayed-death inhibitors; Potency, µM (highest dose often 28.7 µM), most hits filed as inhibitors; P. falciparum luciferase reporter growth, 96 h; hit rate 6.9% among 320,000; AID 504834
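Luminescence readout: decreased luciferase signal marks inhibited growth of reporter-expressing P. falciparum in infected red cells (2% hematocrit, 0.05% parasitemia final), exposed to compound two generations (96 h, 37 C, 5% CO2).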
SARS PLpro yeast: blocks SARS-CoV papain-like protease in a yeast assay. S. cerevisiae expressing SARS-CoV PLpro, growth rescue. Potency, µM (doses to about 32.9 µM), hits mostly activators. hit rate 0.19% among 330,000. AID 485353; calls by dose curve; also: nearly all actives have a fitted effect of over 55% in size
Hits are given with their value; i = inactive; ? = inconclusive; nt = not tested or not shown; + = active, no number; [ ] = remark or other dose. Compounds with a hit are over-represented: about 21% of the library has one in this group of screens. Unless noted, calls follow the shape of the dose curve; as a rule, active = well fitted inhibition curve with a large enough effect; inconclusive = small, poorly fitted or top-dose-only effect, or another doubt; inactive = no such curve, though single readings can be large or run the other way.

SMILES	NS1 function inh	Cycloheximide cs	Pf growth 48h	Shiga toxin inh	Pf growth 96h	SARS PLpro yeast
CCOc1ccc(CC(=O)Nc2nccs2)cc1OCC	i	i	?	i	i	i
COc1cc(C)ccc1OCCOc1ccccc1Cl	i	31	i	61	i	i
O=C(Nc1ccncc1)C1c2ccccc2Oc2ccccc21	i	i	5.9µM	i	nt	i
CC(C)(C)C(=O)Nc1nc(-c2ccccc2)ns1	i	58	i	84	i	i
CCOc1ccc(NC2OCC(O)C(O)C2O)c([N+](=O)[O-])c1 (stereo not drawn)	i	i	i	i	i	i
O=C1N(CCCN2C(=O)C3(OCCO3)c3ccccc32)c2ccccc2C12OCCO2	i	i	?	i	8.3µM	i
Cc1ccccc1NC(=O)CON=C(N)c1ccccc1	nt	nt	i	nt	?	i
Cc1ccc(-c2nc(NC(=O)c3ccc(S(=O)(=O)N(CCC#N)CCC#N)cc3)sc2-c2ccccc2)cc1	i	i	i	i	12µM	i
CCCN(CC(=O)Nc1ccccc1C)C(=O)c1ccc2ccccc2n1	nt	nt	i	nt	i	i
CNC(=O)c1ccc(NC(=O)Nc2ccccc2)cc1	i	29.6	i	49.9	?	i
C/C(=N\NC(=O)c1ccc(-c2ccccc2)cc1)c1ccco1	i	i	?	i	?	i
O=C(CN1CCCCCC1)N/N=C/c1ccc(Cl)c(Cl)c1	i	29	i	i	?	i
CN(Cc1c(C(=O)N/N=C/c2cccs2)nnn1-c1nonc1N)c1ccccc1	i	i	i	i	i	i
CC1CC=CC2C1C(=O)N(Cc1ccccc1)C2c1cccc([N+](=O)[O-])c1 (stereo not drawn)	nt	i	nt	i	nt	nt
COc1ccc2nc(NC(=O)CCN3C(=O)c4ccccc4C3=O)sc2c1	i	i	i	i	i	i
CNc1oc(-c2ccc(Cl)cc2)nc1P(=O)(c1ccccc1)c1ccccc1	i	i	?	i	15µM	i
Cc1cccc(-c2nc(Nc3ccc(N4CCOCC4)cc3)c3ccccc3n2)c1	i	i	9.3µM	i	?	i
CCOc1ccc(NC(=O)c2ccc(NC(=O)c3cn4c5c(c(N6CCN(C)CC6)c(F)cc5c3=O)OCC4C)cc2)cc1 (stereo not drawn)	i	i	2.3µM	i	2.6µM	i
Cc1nn(-c2ccc(F)cc2)c(Cl)c1/C=C1\C(=O)Nc2ccccc21	i	i	i	i	?	i
Cc1ccc(C)n1-c1ccc(C(=O)NN=C2CCCC2)cc1	i	i	i	i	i	i
COc1ccc(CC(=O)NC(C)c2nnc(SCCOc3ccc(OC)cc3)n2C)cc1 (stereo not drawn)	i	i	nt	i	i	i
Cc1ccc(NC2=C/C(=N/S(=O)(=O)c3cccs3)c3ccccc3C2=O)cc1	?	47.5	?	145.0	i	i
O=C(NC(=S)Nc1cccc2cc(O)ccc12)c1ccccc1Br	i	i	i	i	13µM	i
COc1ccc(-c2ccc(C3C4C=CCC(C)C4C(=O)N3Cc3ccccc3)c(F)c2)cc1OC (stereo not drawn)	nt	i	nt	i	nt	nt
Cc1ccc(-n2nnnc2SCC(=O)Nc2ccccc2N2CCCCC2)cc1C	i	i	2.3µM	i	?	i
SMILES	NS1 function inh	Cycloheximide cs	Pf growth 48h	Shiga toxin inh	Pf growth 96h	SARS PLpro yeast
O=C(Nc1ccc2ccccc2c1)c1cccnc1	i	47	i	+	?	i
Cc1ccc(S(=O)(=O)N2CCOCC2)cc1C(=O)OCC(=O)NCc1ccccc1	nt	nt	?	nt	i	nt
Cc1ccc(C(=O)Nc2cccc(S(=O)(=O)N3CCCC3)c2)o1	nt	nt	?	nt	?	i
CCOc1cc(C(=O)Nc2ccc(NC(C)=O)cc2)ccc1OCC(=O)N1CCCCC1	i	i	i	i	12µM	i
COc1ccc(C(=O)NC2=NCCS2)cc1	i	73	i	68	i	i
O=C(Cc1ccc([N+](=O)[O-])cc1)c1c(O)cc(O)cc1O	i	15.9	i	i	i	i
CCOC(=O)c1ccc(NC(=O)c2cccc(S(=O)(=O)N3c4ccccc4CC3C)c2)s1 (stereo not drawn)	i	i	11.7µM	i	?	i
COC(=O)c1cccc(NC(=O)CCCOc2ccccc2)c1	i	i	?	i	i	i
COc1ccccc1NC(=S)NNC(=O)c1c(Cl)c(C)nn1C	i	i	i	43	?	i
CCC(C)NC(=O)CSc1ncccc1C(=O)O (stereo not drawn)	i	i	i	i	nt	i
